# HT1080-NT tox = kills 2HG-producing HT-1080-NT fibrosarcoma cells | AID 686970 | Potency, µM (doses to about 46.1 µM), most hits filed as cytotoxic | HT-1080-NT fibrosarcoma viability, CellTiter-Glo ATP luminescence, 48 h | 360,000 tested, 1.6% active;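 note: NT is the 2HG producing partner of a matched IDH1 knockdown line; nearly all actives have a fitted effect of over 55% in size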
#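 750 cells/well, RPMI + 5% FBS; 2 h settle, compound pin-transfer, 48 h at 37 degrees C. CellTiter-Glo 10 min RT, luminescence. Normalized to DMSO and media-only wells.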
# DT40 TDP1 no CPT = qHTS for Inhibitors of human tyrosyl-DNA phosphodiesterase 1 (TDP1): qHTS in cells in absence of CPT | DT40 Tdp1-/- hTDP1 cells, no CPT, ATP luminescence, 48 h | Potency, µM (titrated, usually from 46.2 µM), actives largely listed as inhibitors | 420,000 tested, 15% active | AID 686978, 2013; note: nearly all actives have a fitted effect of over 55% in size
#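 Readout: luminescence from CellTiter-Glo after 30 min in the dark at RT. Cells: DT40 Tdp1-/- with stable hTDP1, 400/well. Exposure: compounds alone, ≥48 hr, 37 °C.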
# HT1080 IDH1KD tx = toxicity to HT-1080 IDH1 knockdown cells (counter line) | HT-1080 IDH1 knockdown viability, ATP luminescence, 48 h | Potency, µM (highest dose often 46.1 µM), hits mostly cytotoxic | 360,000 tested, 2% active
#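 % activity derives from luminescence (CellTiter-Glo), normalised to DMSO and no-cell wells. HT-1080-IDH1KD cells, 750/well, had 48 h compound exposure at 37 °C.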
# TGFb SMAD3 inh = TGF-b pathway inhibition; Potency, µM (highest dose often 46.1 µM), usual class: inhibitors; AID 588855; HepG2 CAGA-GFP TGF-b/SMAD3 reporter, GFP fluorescence, 18 h; TGF-beta stimulated, 500 pg/mL final; 410,000 tested, 1.2% active; note: nearly all actives have a fitted effect of over 65% in size
#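 HEPG2 CAGA-GFP reporter cells (1000/well, DMEM with 1% FBS) received compounds, then recombinant TGF-beta at 500 pg/mL final for 18 hours at 37 degrees C. Per-cell GFP summed per well was normalised to unstimulated and stimulated DMSO controls before curve fitting.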
# HepG2 tox = kills HepG2 cells in TGF-b inhibitor counter-screen | HepG2 CAGA-GFP viability, ATP luminescence, 18 h | Potency, µM (top dose mostly 46.1 µM), usual class: cytotoxic | AID 588856 | 410,000 tested, 0.76% active
#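 HepG2 CAGA-GFP cells (1000/well, DMEM with 1% FBS) received compound, then TGF-beta at 500 pg/mL final, and were incubated 18 hours at 37 degrees C. Viability was read by CellTiter-Glo luminescence. Media-only wells were set as complete cell-killing and DMSO as no toxicity.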
# TDP1 cell CPT = growth inhibition of DT40 Tdp1-/-;hTDP1 cells with camptothecin (screen for TDP1 inhibitors). chicken DT40 Tdp1-/-;hTDP1 cells + 20 nM CPT, ATP luminescence, 48 h. Potency, µM (doses to about 46.2 µM), hits mostly inhibitors. 420,000 tested, 12% active. AID 686979; note: nearly all actives have a fitted effect of over 55% in size
#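 Cell growth measured by CellTiter-Glo luminescence after a minimum 48 h, 37 C compound exposure with 20 nM CPT in Tdp1-knockout DT40 cells stably expressing hTDP1, seeded 400/well; qHTS titration format.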
# Hits are given with their value; – = inactive; ? = inconclusive; · = no result shown. Hits are enriched below; roughly 17% of the tested compounds scored in any of these assays. Calls come from the whole dose curve; as a rule, active = well fitted curve in the direction sought with a large enough effect; inconclusive = small, poorly fitted or top-dose-only effect, or another doubt; inactive = no such curve, though single readings can be large; an effect the other way counts as inactive or inconclusive.
SMILES,HT1080-NT tox,DT40 TDP1 no CPT,HT1080 IDH1KD tx,TGFb SMAD3 inh,HepG2 tox,TDP1 cell CPT
N#Cc1c(-n2ncnc2-c2cccc(Cl)c2)sc2c1CCCCC2,·,–,·,–,–,–
O=C(NCCc1ccc(Cl)cc1)C(=O)NCC(c1ccco1)S(=O)(=O)c1cccs1 (stereo not drawn),·,?,·,–,–,18µM
O=C(CN1c2ccccc2Sc2ccccc21)NNC(=O)Nc1ccc(Cl)c(Cl)c1,21µM,–,?,?,13µM,–
COc1ccc(CNC(=O)CSc2nc(-c3ccccc3)cc(-c3cccs3)c2C#N)cc1,–,?,–,–,–,15µM
O=c1[nH]c(O)c(/C=C2\C=Nc3ccccc32)[nH]1,–,–,–,–,–,–
C[N+](C)(C)CCN(Cc1ccc(Cl)cc1)c1ccccn1,–,16.4µM,–,–,–,18.4µM
COc1ccc(CNC(=O)C[C@H]2C[C@H](C(=O)N(C(C)C)C(C)C)[C@@]3(C)c4[nH]c5cc(-c6ccco6)ccc5c4CCN3C2=O)cc1OC,–,?,–,?,–,18µM
COc1ccc(CC(=O)N[C@@H](CCSC)C(=O)N2CCC3(CC2)NCCc2[nH]cnc23)cc1,–,–,–,–,–,–
COc1ccc(OC)c(NC(=O)Nc2nc(C(N)CCc3ccccc3)cs2)c1 (stereo not drawn),?,9.2µM,21µM,?,16µM,7.3µM
COc1cc(-c2nnc(SCC(=O)Oc3ccccc3)o2)cc(OC)c1OC,·,–,·,–,–,–
COc1ccc(-n2cnc3cc(C(=O)NCCC4=CCCCC4)ccc32)cc1,·,?,·,?,–,18µM
Cc1ccccc1Cn1c(=O)n(-c2ccc(Cl)cc2)c(=O)c2c3c(sc21)CCCC3,·,–,·,–,–,–
Cc1ccc(S(=O)(=O)N2CCCCC2)cc1C(=O)NCc1ccccn1,–,–,–,?,–,–
Cc1ccc(NC(=O)CSc2ccc(C(N)=O)cc2[N+](=O)[O-])cc1C,–,16µM,–,–,–,10µM
Cc1ccsc1/C=C1/NC(=O)N(Cc2ccc(F)cc2)C1=O,–,–,–,–,–,–
C[C@@H]1CN([C@H](C)CO)C(=O)CCCn2nncc2CO[C@@H]1CN(C)S(=O)(=O)c1cn(C)cn1,–,–,–,–,11µM,–
CC1Cc2ccccc2N1C(=O)CCN1C(=O)C2C3C=CC(C3)C2C1=O (stereo not drawn),–,–,–,–,–,–
CC1(C(=O)NCc2cccs2)Cc2c(-c3ccccc3)ccnc2O1 (stereo not drawn),?,6.5µM,?,–,–,5.8µM
COc1cccc(NC(=O)C(Sc2nnc(-c3ccncc3)n2-c2ccc(Cl)cc2)c2ccccc2)c1 (stereo not drawn),?,20.6µM,?,?,–,16.4µM
COC(=O)c1ccccc1NC(=O)c1cccc(COc2ccccc2Cl)c1,?,8.2µM,?,–,–,9.2µM
COc1cccc(NC(=O)CN(C)C(=O)c2cc3c(s2)CCC3)c1,–,–,–,–,–,–
COc1ccc(-c2ccc3c(c2)O[C@H](CN(C)C(=O)Nc2ccccc2F)[C@@H](C)CN([C@H](C)CO)S3(=O)=O)cc1,–,16µM,–,–,–,23µM
O=C(CSc1ccc(-c2ccccn2)nn1)Nc1ccc(F)c(F)c1,?,21µM,?,?,–,21µM
CC(N)CCCP(=O)(O)O (stereo not drawn),·,–,·,·,·,–
N#CC1(Cc2ccc(Cl)cc2)c2ccccc2C=CN1C(=O)c1ccccc1 (stereo not drawn),–,18µM,–,–,–,?
SMILES,HT1080-NT tox,DT40 TDP1 no CPT,HT1080 IDH1KD tx,TGFb SMAD3 inh,HepG2 tox,TDP1 cell CPT
CNC(=O)[C@H]1O[C@@H](n2cnc3c(N)ncnc32)[C@H](O)[C@@H]1O,·,–,·,·,·,–
Cc1cc(C(=O)N/N=C/c2cc([N+](=O)[O-])ccc2O)c2ccccc2n1,?,4.6µM,?,?,–,5.2µM
CCn1c(C)nc2cc(C(=O)N/N=C(\C)c3ccccc3O)ccc21,–,2.91µM,–,–,–,3.66µM
O=C(CSc1nc2ccccc2n1CCc1ccccc1)c1ccc(O)c(O)c1,–,16µM,–,?,–,12µM
Cc1cc(NC(=O)CSc2nc(-c3ccccc3)nc3c2c(=O)n(C)c(=O)n3C)no1,–,–,–,–,–,–
COc1ccc(/C=C/c2ccc3ccccc3[n+]2C)cc1OC,–,18µM,–,–,–,13µM
CC1Cc2ccccc2N1C(=O)COC(=O)c1ccc(Br)o1 (stereo not drawn),–,–,–,–,–,–
CCOC(=O)c1c(C)oc2nc(C)nc(N(C)Cc3ccccc3)c12,·,23.1µM,·,–,–,18.4µM
COc1ccc(O)c(C(=O)CC(=O)c2ccccc2C)c1,–,5.8µM,?,?,–,7.3µM
CC(=NNC(N)=S)c1ccc2cc3c(cc2c1)OCO3,–,10µM,–,?,–,23µM
CCOC(=O)[C@H]1[C@H]2COc3ccc(OC)cc3[C@@H]2N2C(=O)CN(CC3CCCO3)C(=O)[C@@]12C (stereo partly drawn),–,–,–,–,–,–
COc1ccccc1N(CC(=O)NCCSCc1ccc(C)cc1)S(=O)(=O)c1ccccc1,–,?,–,–,–,?
Cc1cccc(C)c1NC(=O)C1C(c2ccc3c(c2)OCO3)=Nc2ccccc2N1C(=O)c1cccc(C(F)(F)F)c1 (stereo not drawn),–,7.3µM,–,·,·,7.3µM
O=C1CCCN1CCCNS(=O)(=O)c1cccs1,–,–,–,–,–,–
CCCc1nc2c(sc3nc4c(cc32)COC(C)(C)C4)c(=O)n1Cc1ccco1,–,?,?,–,–,?
CCCCN(C)C(=O)Cn1c(SCC(=O)Nc2ccc(C)c(C)c2)nc2ccccc21,·,13µM,·,–,–,?
O=C(COC(=O)c1cc(=O)[nH]c(=O)[nH]1)Nc1cccc(Cl)c1,–,–,–,–,–,–

# Screens as filed in PubChem.
